Compound activity as filed in PubChem BioAssay.
The list is not random: actives were taken first. Their share in the collection is about 2.6%.
Rce1 inhib = yeast Ras-converting enzyme inhibition. calls only. AID 2563. yeast membranes, quenched prenylated peptide cleavage fluorescence. 0.27% of 290,000 active. Q03530;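 active = fall in fluorescence gain of 50% or more versus controls, with final raw signal at or below 3038400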
Platelet DG rel = platelet dense granule release activity. 0.22% of 300,000 active. AID 1663. inhibition, %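 (compounds screened at 7.5 µM in platelet-rich plasma)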. human platelet-rich plasma, SFLLRN dense granule ATP release, luminescence;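 active = mean replicate score, as percent of positive control, at or above 50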
PfM18AAP inh-1 = blocks P. falciparum M18 aspartyl aminopeptidase; recombinant PfM18AAP, H-Glu-NHMec fluorogenic cleavage; inhibition, % at 7.35 µM; 1.2% of 290,000 active;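 active = inhibition above the campaign mean inhibition over all tested compounds plus 3 SD, cut at about 28% in these data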
Granule exo inh = blocks lytic granule exocytosis | AID 651702 | TALL-104 LAMP-1 surface exposure, flow cytometry; cells stimulated with thapsigargin and PMA | inhibition, % at 10 µM | 0.66% of 360,000 active;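 active = inhibition above about 55%, limit read from the data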
ABHD5-PLIN5 inh = ABHD5-PLIN5 protein interaction inhibition; Q00G26+Q8WTS1; Split G. princeps luciferase complementation, luminescence, 4 h; inhibition, % at 4 µM; 0.78% of 360,000 active; AID 602281;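 active = inhibition above the mean inhibition across every tested compound plus 3 SD, cut at about 22% in these data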
Target sequence (Q00G26 whole entry, looked up): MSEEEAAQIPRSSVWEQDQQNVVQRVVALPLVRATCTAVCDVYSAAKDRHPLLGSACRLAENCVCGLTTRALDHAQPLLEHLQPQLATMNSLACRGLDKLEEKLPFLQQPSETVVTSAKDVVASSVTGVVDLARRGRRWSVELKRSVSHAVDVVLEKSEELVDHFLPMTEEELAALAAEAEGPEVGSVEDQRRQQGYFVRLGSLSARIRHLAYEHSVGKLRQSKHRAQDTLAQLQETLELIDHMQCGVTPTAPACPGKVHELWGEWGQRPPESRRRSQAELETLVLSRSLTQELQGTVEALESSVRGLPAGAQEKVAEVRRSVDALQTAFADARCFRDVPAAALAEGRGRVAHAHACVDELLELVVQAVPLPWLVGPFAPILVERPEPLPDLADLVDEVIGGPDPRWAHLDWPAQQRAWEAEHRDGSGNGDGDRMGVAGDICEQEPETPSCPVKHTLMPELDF
Target sequence (Q8WTS1 whole entry, looked up): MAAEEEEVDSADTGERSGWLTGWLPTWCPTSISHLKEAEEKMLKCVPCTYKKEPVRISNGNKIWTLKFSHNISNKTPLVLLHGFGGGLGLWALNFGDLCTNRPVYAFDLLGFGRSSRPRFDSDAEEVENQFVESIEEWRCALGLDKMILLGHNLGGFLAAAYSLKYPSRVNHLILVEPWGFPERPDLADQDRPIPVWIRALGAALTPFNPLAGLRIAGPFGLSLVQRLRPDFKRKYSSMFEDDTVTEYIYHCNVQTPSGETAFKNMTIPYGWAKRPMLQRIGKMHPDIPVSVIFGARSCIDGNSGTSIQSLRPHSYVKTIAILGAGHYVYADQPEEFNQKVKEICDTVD
PfM18AAP inh-2 = confirmation of Plasmodium falciparum M18 aspartyl aminopeptidase inhibitors; shares compounds with PfM18AAP inh-1; recombinant PfM18AAP, H-Glu-NHMec fluorogenic cleavage; inhibition, % at 7.35 µM; 28% of 2,400 active; AID 2170;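 active = mean inhibition over replicate wells above the hit cutoff set for the earlier primary screen, cut at about 29% in these data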
CTSL1 counter = counter-screen for PFM18AAP inhibitors: confirmation of human cathepsin L inhibitors; shares compounds with PfM18AAP inh-1; purified cathepsin L1, Z-Leu-Arg-MCA fluorescence; inhibition, % at 5.96 µM; 2,400 tested, under 10 active; AID 2178;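 active = average inhibition across replicates above the hit cutoff set in the earlier primary screen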
Large screens that a line does not name were inactive (follow-up assays come after a bar, where shown).

Cc1ncc(CO)c(/C=N/NC(=O)c2ccccc2Br)c1O	PfM18AAP inh-1 35 | PfM18AAP inh-2 inactive | CTSL1 counter inactive
CCCOc1ccccc1C1C(C(=O)OC)=CN(C(C)C)C=C1C(=O)OC	none
Cc1ccc(N2CCN(c3ccc(NC(=O)CCC(=O)O)cc3)CC2)cc1	none
CCCCCCOc1ccc(C(=O)n2cnc(N)n2)cc1	PfM18AAP inh-1 44 | PfM18AAP inh-2 41 | CTSL1 counter inactive
Clc1ccc(-c2nc3c4ccccc4ccn3c2CC2CCCCC2)cc1	none (no result: Rce1 inhib, Platelet DG rel, PfM18AAP inh-1)
Cc1cc(SCC(=O)c2ccc(O)c(O)c2)n2nc(C)c(-c3ccccc3)c2n1	PfM18AAP inh-1 56.6 | PfM18AAP inh-2 37.4 | CTSL1 counter inactive
COc1ccc(OC)c(C2CC(=O)N3CN(c4ccccc4)CSC3=C2C#N)c1 (stereo not given)	none
Cc1ccc(C(c2c(C)[nH][nH]c2=O)c2c(C)[nH][nH]c2=O)cc1[N+](=O)[O-]	PfM18AAP inh-1 33.8 | PfM18AAP inh-2 inactive | CTSL1 counter inactive
Cc1cccc(Nc2ccccc2C(=O)OCC(=O)NCc2ccco2)c1C	none
COc1ccc(-c2cc(C3CC3)nc(SCC(=O)c3cccs3)c2C#N)cc1	none
COc1ccccc1NS(=O)(=O)c1ccc(NC(C)=O)cc1	Platelet DG rel inconclusive, PfM18AAP inh-1 68 | PfM18AAP inh-2 inactive | CTSL1 counter inactive
O=C(O)CCC(=O)Nc1ccc(N2CCCCCC2)cc1	PfM18AAP inh-1 44 | PfM18AAP inh-2 inactive | CTSL1 counter inactive
COC(=O)c1ccc(CN2CCCC(CO)(Cc3ccc(F)cc3F)C2)cc1 (stereo not given)	none
NS(=O)(=O)c1ccc(-c2ccc(/C=C3\NC(=S)NC3=O)o2)cc1	PfM18AAP inh-1 37 | PfM18AAP inh-2 inactive | CTSL1 counter inactive
CC(C)(C)c1cc(C(=O)N/N=C/c2ccc(-c3ccccc3[N+](=O)[O-])o2)n[nH]1	PfM18AAP inh-1 48.3 | PfM18AAP inh-2 inactive | CTSL1 counter inactive
Cc1c(NC(=O)CN2CCN(c3ccc([N+](=O)[O-])cc3)CC2)c(=O)n(-c2ccccc2)n1C	none
COC(=O)c1ccc(C(c2c(C)[nH][nH]c2=O)c2c(C)[nH][nH]c2=O)cc1	none
Cc1ccc(S(=O)(=O)NC(=O)Nc2ccc(N(C)C)cc2)cc1	PfM18AAP inh-1 42.7 | PfM18AAP inh-2 inactive | CTSL1 counter inactive
Cc1c(Cl)cccc1NC(=O)CS(=O)(=O)c1ccccc1	none
CN(CC(=O)Nc1n[nH]c(=S)s1)S(=O)(=O)c1cccc2cccnc12	PfM18AAP inh-1 51 | PfM18AAP inh-2 inactive | CTSL1 counter inactive
O=c1cc(-c2ccc(O)c(O)c2)oc2c(C3O[C@H](CO)[C@@H](O)[C@H](O)[C@H]3O)c(O)cc(O)c12 (stereo not given in full)	PfM18AAP inh-1 67.7 | PfM18AAP inh-2 44.7 | CTSL1 counter inactive
NC(=O)c1ccc(N2CCN(c3ccccc3F)CC2)c([N+](=O)[O-])c1	none
COc1cc(OC)c(OC)cc1/C=C/c1cc(C(F)(F)F)[nH]c(=O)n1	none
CCOC(=O)N1CCc2c(sc(N)c2C#N)C1	PfM18AAP inh-1 39 (no result: Granule exo inh, ABHD5-PLIN5 inh) | PfM18AAP inh-2 inactive | CTSL1 counter inactive
c1cncc(Nc2nc(-c3ccncc3)cs2)c1	none
N#C/C(=C(/O)CSc1ncn[nH]1)c1nc2ccccc2[nH]1	PfM18AAP inh-1 64 | PfM18AAP inh-2 inactive | CTSL1 counter inactive
Cc1cc(C)n2c(=S)[nH]nc2n1	PfM18AAP inh-1 81.3 | PfM18AAP inh-2 71.8 | CTSL1 counter inactive
COc1cc(OC)c(C(=O)NCCCN2CCOCC2)cc1OC	PfM18AAP inh-1 56.6 | PfM18AAP inh-2 inactive | CTSL1 counter inactive
O=S(=O)(c1ccc(NC(=S)N/N=C/c2ccc(O)c(O)c2)cc1)N1CCOCC1	PfM18AAP inh-1 57.2 | PfM18AAP inh-2 33.7 | CTSL1 counter inactive
COc1ccc(S(=O)(=O)Oc2ccccc2C(=S)N2CCOCC2)cc1	PfM18AAP inh-1 44.8 (no result: Rce1 inhib) | PfM18AAP inh-2 inactive | CTSL1 counter inactive
O=C(NC(=S)Nn1cnnc1)c1cccc(Br)c1	PfM18AAP inh-1 69.1 | PfM18AAP inh-2 87.3 | CTSL1 counter inactive
N#Cc1ccc(NC2c3ccccc3CC2O)cc1 (stereo not given)	none (no result: Rce1 inhib, Platelet DG rel, PfM18AAP inh-1)
CCN(CC)S(=O)(=O)c1ccc2c(c1)c(=O)c(C(=O)N1CCc3ccccc3C1)cn2C	none
Oc1ccc(/C=N/N2CCN(C3c4ccccc4-c4ccccc43)CC2)cc1O	PfM18AAP inh-1 50 | PfM18AAP inh-2 36 | CTSL1 counter inactive
Clc1ccccc1-c1csc(Nc2cccnc2)n1	PfM18AAP inh-1 39 | PfM18AAP inh-2 inactive | CTSL1 counter inactive
Cc1nc2sc(C(c3ccccc3)N3CCN(CCO)CC3)c(O)n2n1 (stereo not given)	none (no result: PfM18AAP inh-1)
O=C(NCC1CCCO1)C1CCCN(S(=O)(=O)c2ccc(Br)cc2)C1 (stereo not given)	PfM18AAP inh-1 31.8 | PfM18AAP inh-2 inactive | CTSL1 counter inactive
O=C(C1CC1)N1CCc2cc(Br)cc(S(=O)(=O)NCc3ccc4c(c3)OCO4)c21	none
Cc1cc(N=Nc2ccc(C)c(N=Nc3cc(C)c(N)cc3N)c2)c(N)cc1N	none
COC(=O)C[C@H]1C[C@H]2c3cc(NC(=O)C4CCOCC4)ccc3O[C@H]2[C@@H](CO)O1	none (no result: Rce1 inhib, Platelet DG rel, PfM18AAP inh-1)
NC(=O)c1c(NC(=O)c2cccnc2)sc2c1CCCCC2	PfM18AAP inh-1 32.8 | PfM18AAP inh-2 inactive | CTSL1 counter inactive
CC1CCN(CC(=O)Nc2ccc(N3CCCCCC3)cc2)CC1	none
CCNC(=S)NNc1nncc2ccccc12	PfM18AAP inh-1 36 | PfM18AAP inh-2 inactive | CTSL1 counter inactive
Cc1[nH]nc2c1C(c1cccs1)C(C#N)=C(N)O2 (stereo not given)	PfM18AAP inh-1 35 | PfM18AAP inh-2 inactive | CTSL1 counter inactive
C=CC(C)N1C(=O)S/C(=C\c2ccc(N3CCOCC3)cc2C)C1=O (stereo not given)	none
O=C(CSc1nc(C2CCCCC2)nc2ccccc12)NCc1ccco1	none
CC(=O)Nc1ccc(-n2cc(-c3ccccc3)[nH]c2=S)cc1	PfM18AAP inh-1 64.2 | PfM18AAP inh-2 57.6 | CTSL1 counter inactive
CCC(CC)c1nnc(NC(=O)Cc2cccs2)s1	PfM18AAP inh-1 39.5 | PfM18AAP inh-2 inactive | CTSL1 counter inactive
Cc1n[nH]c(=S)n(NC(=O)/C=C/C(=O)Nn2c(=S)[nH]nc(C)c2=O)c1=O	PfM18AAP inh-1 35 | PfM18AAP inh-2 inactive | CTSL1 counter inactive
Cc1cc(/C=N/NC(=O)c2cccc([N+](=O)[O-])c2)c(C)n1-c1ccccc1	none (no result: Rce1 inhib)
CCOC(=O)/C(=C\C=C1/Sc2ccccc2N1CC)C(C)=O	PfM18AAP inh-1 45 | PfM18AAP inh-2 inactive | CTSL1 counter inactive
CCOc1ccc(N2C(=O)c3cccnc3C2Nc2ccc(Cl)cc2)cc1 (stereo not given)	none
CN(C)c1ccc(C(=O)c2ccc(O)cc2O)cc1	none
COc1ccc(C)cc1NC(=O)c1cc(S(=O)(=O)N2CCCC2)cn1C	none
O=C(Nc1nc2ccccc2[nH]1)C1CC(=O)N(c2ccc3c(c2)OCCO3)C1 (stereo not given)	none
CC1CCC(NC(=O)C2CCC(CNS(=O)(=O)c3cccc4nsnc34)CC2)CC1 (stereo not given)	none
